Screens from PubChem BioAssay.
Sampled rows, rich in hits. Any-hit rate of the full collection: about 6%.
D1 ag: Allosteric Agonists of the Human D1 Dopamine Receptor: qHTS. HEK293 T-REx D1 cells, calcium flux, agonist mode. 360,000 compounds, 1% hits. activation, % at 2 µM. AID 504660, 2011; in the data active means activation above about 30%; further: 0% is about no effect
Target sequence (P21728 whole entry, looked up): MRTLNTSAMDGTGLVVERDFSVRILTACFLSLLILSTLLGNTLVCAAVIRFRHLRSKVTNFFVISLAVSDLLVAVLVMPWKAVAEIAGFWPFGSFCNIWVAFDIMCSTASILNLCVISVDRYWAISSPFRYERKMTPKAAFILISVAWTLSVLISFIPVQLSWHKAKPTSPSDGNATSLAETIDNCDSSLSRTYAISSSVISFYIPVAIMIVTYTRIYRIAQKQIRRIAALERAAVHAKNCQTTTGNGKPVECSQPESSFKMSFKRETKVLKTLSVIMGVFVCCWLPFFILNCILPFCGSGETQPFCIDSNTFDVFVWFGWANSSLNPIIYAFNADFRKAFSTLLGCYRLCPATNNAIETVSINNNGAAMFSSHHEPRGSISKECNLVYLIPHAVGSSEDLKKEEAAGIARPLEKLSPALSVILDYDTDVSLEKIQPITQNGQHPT
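Tetracycline-induced HEK293 TREx D1 cells, force-coupled to calcium signalling, were dye-loaded with a no-wash calcium kit. Compound was pin-added after a 10 s baseline. Fluorescence was read kinetically at 1 cycle/s for 180 s, with calcium rises flagged as agonism.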
DRD3 agonist: qHTS of D3 Dopamine Receptor Agonist: qHTS; D(3) dopamine receptor (Homo sapiens), P35462; D3R DiscoveRx beta-arrestin cells, luminescence, 90 min; max activation, %; 410,000 compounds, 0.58% hits; AID 652048, 2013; in the data active means max activation above about 30%; further: 0% is about no effect
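Cells at 1500/well, incubated overnight, then treated with pinned compounds (dopamine as control) for 90 min at 37 degrees C. DiscoveRx reagent added for 30 - 60 minutes at room temperature; luminescence read.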
D1 potentiator: Potentiators of Human D1 Dopamine Receptor: qHTS. D(1A) dopamine receptor (Homo sapiens), P21728. HEK293 TREx D1 cells, calcium flux, dopamine EC20 potentiation. potentiation, % at 10 µM. 360,000 compounds, 0.036% hits. AID 504651, 2011; in the data active means potentiation above about 30%; further: 0% is about no effect
D3 antag: qHTS of D3 Dopamine Receptor Antagonist: qHTS. D(3) dopamine receptor (Homo sapiens), P35462. D3R cells, DiscoveRx beta-arrestin luminescence, antagonist mode; active compounds read low. max response, negative = inhibition, %. 360,000 compounds, 2.5% hits. AID 652054, 2013; in the data active means max response below about -50%; inconclusive means no clear call, values can overlap the other calls; further: on the % scale 0 is the no-effect control and ±100 the full control effect
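Cells plated overnight at 1500 cells/well, then exposed to library compounds with dopamine controls for 90 minutes at 37 degrees C. DiscoveRx reagent added for 30–60 minutes at room temperature; luminescence read, quantitative HTS format.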
D1 antagonist: Antagonist of Human D 1 Dopamine Receptor: qHTS; activity change, negative = inhibition, % at 10 µM; HEK293 TREx D1 cells, calcium flux, dopamine EC80; active compounds read low; 360,000 compounds, 3.2% hits; D(1A) dopamine receptor (Homo sapiens), P21728; AID 504652, 2011; in the data active means activity change below about -30%; further: on the % scale 0 is the no-effect control and ±100 the full control effect
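Compound effects on dopamine-evoked calcium signalling were measured in tetracycline-induced HEK293 Trex D1 cells. Dopamine at EC80 followed a 180 s compound pre-read, and fluorescence was tracked kinetically for 180 s more.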
* = called active by the depositor; ? = inconclusive; / = not tested or not shown.

SMILES | D1 ag | DRD3 agonist | D1 potentiator | D3 antag | D1 antagonist
C/C(=N\NC(=O)CSc1nc2ccccc2o1)c1ccc(O)cc1 | 2 | -4 | 5 | -2 | 1
Cc1ccn2c(-c3csc(NCc4ccccc4)n3)c(C)nc2c1 | 8 | 5 | -17 | 12 | -33*
CCC(c1nnnn1C(C)(C)C)N1CCN(C/C=C/c2ccccc2)CC1 (stereo not drawn) | / | -8 | / | -80* | /
COCCOCC(O)CN1CCN(c2ccc(C)cc2)CC1 (stereo not drawn) | 6 | -14 | -3 | -62* | 1
CC(C)CC1C(=O)N(Cc2cn(CCC3OCCCO3)nn2)CCS(=O)(=O)N1Cc1ccc(-c2ccc(Cl)c(Cl)c2)cc1 (stereo not drawn) | / | -2 | / | 9 | /
Cc1nc2cccnc2n1C1CCN(S(=O)(=O)c2ccc(C(C)C)cc2)CC1 | 39* | -13 | 0 | / | 0
C=CCc1cc(Cl)ccc1OCCCNC(C)C | 16 | -44 | -12 | ? | -14
COc1cc(NC(=O)c2cc3cc4ccc(OC)c(Cl)c4nc3s2)cc(OC)c1 | 2 | -9 | -1 | / | -4
COc1ccc(S(=O)(=O)N2CCC(C(=O)NCc3cccnc3)CC2)cc1OC | 2 | -5 | 22 | 7 | -52*
CC(C)C[C@@H](CSc1ccccc1)N1CCN(CCc2ccccc2)CCC1=O | 5 | -31 | 6 | -56* | -4
Cc1ccc(-n2c(=O)c3c4c(sc3n(Cc3ccccc3C)c2=O)CCC4)cc1C | 1 | -15 | 1 | / | -72*
Cc1cc(CNC(=O)c2cccc([N+](=O)[O-])c2C)c2ccccc2n1 | 26 | 4 | -7 | 16 | -46*
COc1ccc(-c2[nH]c(-c3cccc(OC)c3)nc2SCC(=O)Nc2ccc3c(c2)OCO3)cc1 | 0 | -4 | 1 | / | -13
COc1ccc(C(=O)NNC2=Nc3cccc4cccc2c34)cc1 | 4 | -12 | -4 | -68* | 0
COc1ccccc1C1CCN(Cc2cccc([N+](=O)[O-])c2)CC1 | 6 | -23 | -2 | -95* | -16
CC(C)(C)c1ccc(OCCNCc2ccccc2)cc1 | 43* | -16 | 23 | -53* | 10
CCCC(=O)Nc1ccc(-c2nc3ncccc3o2)cc1C | -1 | -8 | -2 | / | 6
COc1ccc(-c2nnc(NC(=O)CSc3ccc(Cl)cc3)s2)cc1OC | 2 | 7 | 5 | 8 | 0
COCCCNC(=O)CCCn1c(=O)c2cccn2c2ccccc21 | -1 | 1 | 0 | / | -1
Cc1cc(C)c(NC(=O)Cn2c(=O)n(Cc3ccc(C(=O)NCc4ccco4)cc3)c(=O)c3sccc32)c(C)c1 | 6 | -9 | -1 | / | -5
COc1cccc(C(NC(C)=O)c2nc(-c3ccc(OC)nc3)cs2)c1 (stereo not drawn) | / | 1 | / | -2 | /
O=C(N1CCN(Cc2ccc3c(c2)OCO3)CC1)C12CC3CC(CC(C3)C1)C2 | 0 | -30 | 8 | -64* | 13
CCOC(=O)c1ccc(NC(=O)N2CCOc3ccccc32)cc1 | 9 | -14 | -5 | / | -30*
CC1=C(C(=O)OC2CCCC2)C(c2ccc(F)cc2F)CC(=O)N1 (stereo not drawn) | 19 | 5 | -3 | / | -33*
CCOc1cc(CNCc2ccccn2)ccc1OCC(=O)NC1CCCCC1 | 2 | -23 | 1 | -89* | -10
SMILES | D1 ag | DRD3 agonist | D1 potentiator | D3 antag | D1 antagonist
CC(=O)Nc1ccc(C(=O)OCC(=O)c2cccc([N+](=O)[O-])c2)cc1 | 4 | 3 | -12 | -1 | -7
Cc1ccc(-c2cc(C(=O)Nc3cc(C)ccc3O)no2)cc1 | 3 | -12 | 2 | -12 | -8
CCN(CC)CCn1c(NC(=O)c2ccc(C)cc2)nc2ccccc21 | 0 | -27 | -14 | -50* | 9
COc1cc(C(=O)Oc2c(CN3CCOCC3)cc(Cl)c3cccnc23)cc(OC)c1OC | 1 | -38 | -1 | -111* | -13
O=C(NCc1ccccc1Cl)c1cnc2sc(N3CCCCC3)nn2c1=O | 2 | 5 | -1 | / | 4
Cc1ccc(-n2ncc(C(=O)NCc3ccccc3)c2C2CCN(C(=O)OC(C)(C)C)CC2)cc1 | 0 | -3 | -5 | / | 3
CCOC(=O)c1c(NC(=O)c2ccc(Br)cc2)sc2c1CCCC2 | 0 | -18 | -6 | / | 10
COc1ccc(NC(=O)CSCC(=O)N2CCN(C(=O)c3ccco3)CC2)cc1 | 3 | -1 | / | -7 | -63*
O=C(Nc1ccc2oc(-c3ccncc3)nc2c1)c1c(F)c(F)c(F)c(F)c1F | 7 | -16 | -7 | -66* | -21
Cc1cc(NC(=O)C(C)(C)Oc2ccc(Cl)cc2)cc(-c2nc3ncccc3o2)c1O | 0 | 1 | -4 | / | -12
O=S(=O)(c1ccc2c(c1)C(=NO)c1cc(S(=O)(=O)N3CCCCC3)ccc1-2)N1CCCCC1 | 4 | -9 | -1 | ? | 21
O=C(Nc1cccc(Cl)c1)N1CCSc2ccccc21 | -2 | -18 | -2 | / | -7
O=C(CCCOc1ccccc1)NCCc1ccccc1 | 2 | 2 | -2 | 2 | -2
O=C(O)COc1ccc(CCNS(=O)(=O)c2ccccc2)s1 | / | 7 | / | / | /
Cc1nc2ccc(NC(=O)CCS(=O)(=O)c3ccc(Cl)cc3)cc2s1 | 12 | 8 | -3 | 2 | -36*
COC(=O)c1ccccc1S(=O)(=O)N1CCC(C(=O)OCc2cccc(OC)c2OC)CC1 | 44* | 18 | -1 | 13 | -39*
CC1=NN(c2ccccc2)C(=O)C1=Cc1ccccc1 | / | -3 | / | ? | /
O=C(CN1CC(=O)Nc2ccccc21)Nc1ccc(F)c(F)c1 | 1 | -3 | -15 | -3 | -39*
O=C(NCc1cc(C(F)(F)F)ccc1Cl)c1cccc2c1C(=O)c1ccc(N3CCC(Cc4ccccc4)CC3)cc1S2(=O)=O | / | 47* | / | 5 | /
COC(=O)C(/C=N/OCc1ccc([N+](=O)[O-])cc1)NC(=O)c1ccccc1 (stereo not drawn) | 30* | -1 | -3 | -23 | 3
CC(C)CCC[C@@H](C)[C@H]1CC(=O)C2=C3CC[C@H]4C[C@@H](O)CC[C@]4(C)[C@H]3CC[C@@]21C | / | -1 | / | / | /
Cc1cccc(N2CCN(C(=O)C3CCCN(S(=O)(=O)c4c(C)noc4C)C3)CC2)c1C (stereo not drawn) | / | 67* | / | -6 | /
CCOC1=C2[C@H](c3ccccc3)N(S(=O)(=O)c3ccc(C)cc3)[C@H](C(C)C)[C@H]2n2c(=O)n(-c3ccccc3)c(=O)n2C1 | / | -11 | / | -55* | /
COCCCNC(=O)COc1ccc(Br)cc1Cl | 1 | -2 | -2 | -4 | -34*
CCC(c1nnnn1C1CCCC1)N1CCN(c2cccc(OC)c2)CC1 (stereo not drawn) | 2 | -3 | 1 | -12 | -3
COC(=O)c1ccc(NC(=O)C(=O)NCC(c2cccnc2)N2CCc3ccccc32)cc1 (stereo not drawn) | 2 | 15 | -2 | / | -22
CCN(c1ccccc1)S(=O)(=O)c1ccc(NC(=O)c2nc(S(C)(=O)=O)ncc2Cl)cc1 | 2 | -25 | -7 | -93* | -34*
